Compound activity from PubChem BioAssay.
A selection: hits, their analogues and other compounds. The true share with any hit is near 9.4%.
Rab9 promoter act: activates the Rab9 promoter; Huh7 Rab9 promoter-luciferase reporter, luminescence, 24 h; Potency, µM (top dose mostly 9.22 µM), for the others: at the top dose activation, negative = inhibition, actives largely listed as activators; AID 485297; 320,000 compounds, 2.8% hits; further: % of control where 0% means no effect; nearly all actives have a fitted effect of over 60% in size
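Luminescence from Amplite-detected luciferase (10 minutes, ambient) reports Rab9 promoter activation. Before that, stable Rab9-luciferase Huh7 cells (1500/well, reduced-serum OP-MEM I plus 10% FBS) were exposed to compound for 24 hours at 37C.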
ELG1 genotoxic: genotoxicity induction in ELG1-luciferase HEK293T cells; HEK293T ELG1-luciferase reporter, luminescence, 16 h; Potency, µM (doses to about 46 µM), for inactives: at the top dose activity change, positive = activation, usual class: activators; 330,000 compounds, 1.3% hits; AID 504466; further: % of control where 0% means no effect; nearly all actives have a fitted effect of over 60% in size
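Luminescence read-out: rising ELG1-luciferase signal, reflecting elevated ELG1 protein under genetic stress, flags genotoxic compounds. Cells were treated for 16 hr at 37 °C before ONE-Glo detection.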
FLuc modulator: inhibits or activates purified firefly luciferase, miR-21 counter-screen | purified FLuc, Km substrates, luminescence inhibition | Potency, µM (highest dose often 57.5 µM), for inactives: at the top dose activity change, negative = inhibition, hits mostly inhibitors | 360,000 compounds, 6.9% hits | AID 588342;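 further: plate controls were vehicle for no effect and reference inhibitor for full effect; nearly all actives have a fitted effect of over 55% in size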
Target sequence (P08659 whole entry, looked up): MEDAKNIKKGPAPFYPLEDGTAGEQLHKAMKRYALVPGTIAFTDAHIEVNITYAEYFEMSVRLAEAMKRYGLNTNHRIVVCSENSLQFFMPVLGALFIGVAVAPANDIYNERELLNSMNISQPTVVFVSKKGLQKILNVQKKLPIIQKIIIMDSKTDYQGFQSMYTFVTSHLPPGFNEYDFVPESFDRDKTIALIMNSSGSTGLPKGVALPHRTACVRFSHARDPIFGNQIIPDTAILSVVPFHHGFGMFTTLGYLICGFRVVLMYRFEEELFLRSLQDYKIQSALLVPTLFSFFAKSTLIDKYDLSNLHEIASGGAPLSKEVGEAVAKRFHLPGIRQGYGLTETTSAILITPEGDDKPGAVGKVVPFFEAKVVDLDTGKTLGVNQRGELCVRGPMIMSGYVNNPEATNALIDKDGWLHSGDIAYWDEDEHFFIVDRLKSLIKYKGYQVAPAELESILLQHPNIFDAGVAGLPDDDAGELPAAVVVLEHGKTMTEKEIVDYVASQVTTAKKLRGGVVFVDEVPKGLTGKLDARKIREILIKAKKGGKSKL
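Purified P. pyralis luciferase, 10 nM final, with Km-level 10 uM D-luciferin and 10 uM ATP in 50 mM Tris acetate pH 7.5, 10 mM Mg acetate, 0.01% Tween-20, 0.05% BSA; 6-point qHTS titration about 60 µM downward; luminescence read.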
SMN2 splice up: enhancers of SMN2 splice variant expression | AID 1458 | 210,000 compounds, 2.8% hits | HEK293 SMN2-luciferase splicing reporter, luminescence, 30-36 h | Potency, µM (top dose mostly 46.1 µM), for inactives: at the highest dose activity change, positive = activation, most hits filed as activators; further: % of control where 0% means no effect; nearly all actives have a fitted effect of over 55% in size
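HEK293 cells carry an SMN2 minigene-luciferase reporter in which exon 7 inclusion puts luciferase in frame. Cells were seeded at 2000 cells/well, attached for 10-12 hours, then exposed to compounds for 30-36 hours at 37C before ONE-Glo luminescence.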
ELG1 DNA repair: blocks ELG1-dependent DNA repair in HEK293T cells. HEK293T ELG1-luciferase reporter, luminescence, 16 h; DNA damage induced by 5-fluorouridine. Potency, µM (top dose mostly 46.1 µM), inactives show at the highest dose activity change, negative = inhibition, hits mostly inhibitors. 330,000 compounds, 2.3% hits; further: on the % scale 0 is the no-effect control and ±100 the full control effect; nearly all actives have a fitted effect of over 55% in size
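Overnight (16 hr) co-exposure of 2,000 cells/well to 5-fluorouridine and compound at 37 °C preceded detection. Luciferase was quantified via ONE-Glo luminescence; loss of signal denotes inhibition.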
NPC1 prom act: NPC1 promoter activation; AID 485313; Huh7 NPC1 promoter luciferase reporter, 24 h; Potency, µM (titrated, usually from 9.22 µM), without a hit: at the top dose activation, actives largely listed as activators; 320,000 compounds, 2.4% hits; further: % of control where 0% means no effect; nearly all actives have a fitted effect of over 60% in size
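Stable NPC1-promoter luciferase Huh7 line; cpd (DMSO) 24 h, 37 °C, 5% CO2; Amplite luciferase reagent 10 min RT; luminescence readout. qHTS format.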
An asterisk follows results filed as active; ? = inconclusive; . = no result shown; [ ] = another dose, or the depositor's remark. The call rests on the fitted dose curve; in most records, active means well fitted curve in the direction sought with a large enough effect; inconclusive means small, poorly fitted or top-dose-only effect, or another doubt; inactive means no such curve, though single readings can be large; an effect the other way counts as inactive or inconclusive. Potency means the concentration at half of the fitted maximal effect.

SMILES | Rab9 promoter act | ELG1 genotoxic | FLuc modulator | SMN2 splice up | ELG1 DNA repair | NPC1 prom act
COC(=O)C(C)Oc1ccc2c(c1)O/C(=C\c1ccco1)C2=O (centres undefined) | -8% | 0% | 3µM* | . | 1% | -5%
O=C(O)c1nc(-c2ccccc2)[nH]c1C(=O)O | . | . | . | -17%[9.22 µM] | . | .
CCn1c(=O)c(C(=O)Nc2ccc(C)cc2)c(O)c2ccccc21 | 22% | 7% | ? | . | 9% | 14%
Cc1nc2sc(C(N)=O)c(N)c2c(C)c1CC(=O)c1ccccc1 | 2.8µM* | -6% | 17µM* | 24% | ? | 3.5µM*
CCOc1ccc(CCNC(=O)CCc2cn(Cc3ccc(C)cc3)c3ccccc23)cc1 | . | . | -8% | . | . | .
Cc1ccc2oc(-c3cccc(NC(=O)c4ccc(Br)o4)c3C)nc2c1 | -3% | 25% | 7.6µM* | -19% | ? | 10%
C[C@@H](NC(=O)C1(N)CCCC1)C(=O)O | . | . | . | -13%[9.22 µM] | . | .
Cc1ccc(-n2c(C)cc(C(=O)COc3c(CO)cc(F)cc3CO)c2C)cc1C | -1% | -5% | 24µM* | -52% | ? | 0%
Cc1ccc(NC(=O)C(C)[n+]2ccccc2)cc1[N+](=O)[O-] (centres undefined) | -4% | 1% | 3% | 28µM* | -1% | -1%
CCCc1nn2c(=O)cc(COC(=O)c3ccc(NC(=O)c4cccs4)cc3)nc2s1 | . | . | 0% | . | . | .
N/C(=N\OC(=O)COc1ccc(Br)cc1Cl)c1ccncc1 | 3.5µM* | ? | 6.7µM* | 11µM* | ? | 3.5µM*
Brc1ccc(-c2noc(-c3ccccn3)n2)o1 | 0.45µM* | ? | 2.7µM* | . | ? | 0.56µM*
COc1ccccc1N1CCN(S(=O)(=O)CCNC(=O)CC2CCCCC2)CC1 | -3% | -23% | -1% | . | 12µM* | 0%
O=C(Nc1cccc(-c2nn[nH]n2)c1)c1csc2c1CCCC2 | 7% | 3% | 11µM* | . | 21% | 12%
COc1ccc(C(=O)COC(=O)c2cc(=O)c3ccccc3o2)cc1 | . | 0% | . | . | 0% | .
C=CCN(c1ccccc1)S(=O)(=O)c1cccc(C(=O)Nc2ccc(N3CCOCC3)cc2)c1 | -3% | -11% | -16% | . | 15µM* | -4%
Cc1cccc2nc(=S)n(C(=O)c3ccco3)n12 | 1.3µM* | ? | 1.1µM* | 50% | ? | ?
O=C(Cc1ccccc1[N+](=O)[O-])OCC(=O)c1c[nH]c2ccccc12 | ? | 13% | 11µM* | . | ? | ?
CCCCn1ccnc1C(=O)c1cccc(S(=O)(=O)N2CC(C)CC(C)C2)c1 (centres undefined) | -8% | -2% | -3% | 6% | 21µM* | 4%
O=c1c(Cl)cc(Cl)nn1-c1ccccc1 | 8% | -12% | 2% | 4% | 23µM* | -10%
Cc1ccc(NC(=O)c2ccc3c(=O)n4c(nc3c2)CCCCC4)cc1F | 0% | -4% | ? | . | -26% | -1%
CC(C)Oc1ccccc1NC(=O)CSc1nc2ccccc2c(=O)n1C | -6% | 1% | 4% | . | ? | 0%
COC(=O)c1ccc(Cn2c(SCc3ccccc3)nc3ccncc32)cc1 | . | . | -18% | 5% | . | .
Brc1cccc(-c2nn(-c3ccccc3)c3c2cnc2cc4c(cc23)OCO4)c1 | . | . | 1% | -10% | . | .
O=C(Cc1ccc(F)cc1)Nc1nc(-c2ccc(F)c(F)c2)cs1 | 8% | -6% | ? | . | -2% | -3%
SMILES | Rab9 promoter act | ELG1 genotoxic | FLuc modulator | SMN2 splice up | ELG1 DNA repair | NPC1 prom act
COc1ccc(OC)c(CNC(=O)Cn2nc(C)c3nn(-c4ccc(Cl)cc4)c(C)c3c2=O)c1 | . | . | 4% | . | . | .
CC(=O)c1cccc(NC(=O)COC(=O)COc2ccccc2C)c1 | -3% | 0% | -8% | 4% | 9% | -3%
c1ccc(CN2CCN(c3ncccn3)CC2)cc1 | -5% | -1% | 2% | . | -6% | -4%
Cc1cc(C)c(Nc2nn3c(=O)c4cc5c(cc4nc3s2)OCO5)c(C)c1 | . | . | ? | -10% | . | .
O=C(c1ccco1)N1CCN(c2nc(-c3ccc(F)cc3)cs2)CC1 | 10% | -4% | 24µM* | . | 6% | -2%
Cc1nn2c(NCCN3CCOCC3)c3c(nc2c1-c1ccccc1)CCCC3 | -5% | -12% | 1% | . | 16µM* | -7%
COc1ccc(OCC(=O)Nc2ccc3c(c2)OCO3)cc1 | 14% | 22% | ? | . | 0% | 11%
CCOC(=O)N1CCN(/[N+]([O-])=N/Oc2ccc([N+](=O)[O-])cc2[N+](=O)[O-])CC1 | -43%[46.1 µM] | . | . | . | . | -32%[46.1 µM]
COc1ccccc1CNC(=O)c1ccc2c(c1)N(Cc1cc(C)ccc1C)C(=O)c1ccccc1S2 | . | . | 1% | . | . | .
CCOc1ccc(NC(=O)Cn2c(=O)n(CCc3ccccc3)c(=O)c3c4c(sc32)CN(C(C)=O)CC4)cc1 | . | . | 0% | 2% | . | .
CCn1c(SCC(=O)N/N=C/c2c[nH]c3ccccc23)nnc1-c1ccc(C(C)(C)C)cc1 | -2% | -11% | ? | -40% | 18µM* | 1%
Cc1oc(-c2ccc(Cl)cc2)cc1C(=O)O | ? | 12% | 11µM* | . | ? | ?
O=C(Nc1c(C(=O)N2CCN(c3ccccc3F)CC2)oc2ccccc12)c1cccc(F)c1 | . | . | -2% | . | . | .
Clc1ccc(OCc2nc3ccccc3n2Cc2ccccc2)c(Cl)c1 | . | . | 6µM* | 4% | . | .
CCOc1ccc2nc(NC(=O)CN3CCN(CC)CC3)sc2c1 | 0% | 3% | -18% | . | 2% | 4%
COc1ccc(-n2nnnc2SCC(=O)NC(=O)Nc2ccc3c(c2)OCCO3)cc1 | 27% | ? | 19µM* | -16% | ? | 19%
COc1ccc(CCNC(=O)c2ccc(-c3ccc([N+](=O)[O-])cc3Cl)o2)cc1OC | -23% | -18% | 1% | -82% | 18µM* | -15%
COc1ccc(C2CC(=O)N(C)c3ccccc3S2)cc1OC (centres undefined) | 4µM* | 18µM* | ? | 21% | ? | 25%
Cc1c(CCC(=O)O)c(=O)oc2cc(OCc3cccc(F)c3)ccc12 | 2% | 2% | ? | . | 6% | 0%
Cc1ccc(Cl)cc1-n1ncc2c(N3CCN(Cc4ccccc4)CC3)ncnc21 | . | . | -4% | . | . | .
O=C(NCc1cccs1)C(=O)c1cn(CC(=O)N2CCCC2)c2ccccc12 | 1% | -2% | -3% | 3% | -18% | -1%
CCOC(=O)c1cnc2c(ccc3ccccc32)c1Nc1ccc(OC)c(OC)c1 | . | . | -1% | -1% | . | .
c1ccc(SCc2cc(-c3ccccc3)no2)cc1 | 2.5µM* | ? | 8.5µM* | 247% | ? | 3.5µM*
c1ccc(Sc2ncnc3c2oc2ccccc23)nc1 | ? | ? | 21µM* | 46% | ? | ?
CCOC(=O)c1cnc2c(Cl)cc(Cl)cc2c1Nc1ccccc1OC | . | . | 0% | -14% | . | .
